# Screening results from PubChem.
# Shown are actives, neighbours in structure and some others; about 3.1% of the full set was active somewhere.
# Tau FP inhib: inhibitors of human tau fibril formation; P10636; K18 P301L tau heparin fibrillization, Alexa594 FP, 6 h; Potency, µM (series often up to 57.7 µM), for inactives: top-dose activity, negative = inhibition, usual class: inhibitors; actives 0.39% (n = 280,000); further: nearly all actives have a fitted effect of over 55% in size
# Target sequence (P10636 561-689 P618L limits assumed): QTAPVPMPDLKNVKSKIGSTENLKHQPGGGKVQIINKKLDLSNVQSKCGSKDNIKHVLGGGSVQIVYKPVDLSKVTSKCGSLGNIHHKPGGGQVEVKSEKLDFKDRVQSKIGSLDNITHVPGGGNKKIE
#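 Read-out: fluorescence polarization of Alexa 594-labeled tau (0.24 uM), 555 nm excitation, 632 nm emission. Mixtures held 15 uM unlabeled K18 P301L, compound and 20 uM heparin, pH 7 acetate buffer, incubated 6 hr at 37 C.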
# Tau fluor cs: counter-screen for tau fibril formation inhibitors; tau K18 P301L Alexa594 fluorescence, heparin fibrillization; Potency, µM (highest dose often 57.7 µM), for the others: at the top dose activity change, negative = decrease; actives 0.93% (n = 280,000); further: nearly all actives have a fitted effect of over 55% in size
#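 Human K18 P301L tau (15 uM unlabeled plus 0.24 uM Alexa 594-labeled, final) in 100 mM sodium acetate pH 7 was mixed with compound and 20 uM heparin and incubated 6 hr at 37 C.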
# TRb-SRC2 inh: TRbeta-SRC2 interaction inhibition; P10828; TRbeta-SRC2 peptide binding, fluorescence polarization; receptor liganded with 1 µM T3; Potency, µM (titrated, usually from 106 µM), for inactives: top-dose activity change, negative = inhibition, most hits filed as inhibitors; actives 0.065% (n = 280,000); AID 1469;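 further: plate controls were bound peptide for no effect and peptide without receptor for full effect; nearly all actives have a fitted effect of over 50% in size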
#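 Compounds were added to 0.6 uM TRb ligand-binding domain and 20 nM Texas Red-labeled SRC2 peptide in Tris buffer containing 1 uM T3, incubated 5 hr at ambient temperature, then read by fluorescence polarization.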
# TexasRed fluor: alters Texas Red total fluorescence, flagging assay interference | Potency, µM (titrated, usually from 106 µM), for the others: at the highest dose fluorescence change, negative = quenching | actives 0.29% (n = 280,000) | TRb/SRC2 Texas Red total fluorescence interference; active means well fitted curve in either direction with a large enough effect; inconclusive means small, poorly fitted or top-dose-only effect
#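 Flags fluorescent or light-absorbing compounds by total fluorescence, S + 2P, at 555 nm excitation and 632 nm emission. Mixture: 20 nM Texas Red SRC2 peptide, 0.6 uM human TRb LBD, 1 uM T3, 5% DMSO; compound exposure 5 h at ambient temperature.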
# Tau fibril ThT: tau fibrillization inhibition (ThT binding) | recombinant tau K18 P301L (four-repeat tau fragment), heparin-induced fibrillization, ThT fluorescence | Potency, µM (top dose mostly 57.4 µM), for inactives: at the highest dose activity, negative = inhibition, usual class: inhibitors | actives 2.1% (n = 270,000) | AID 1460; further: nearly all actives have a fitted effect of over 55% in size
#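 Aggregation was driven by heparin (20 uM final) acting on recombinant tau […] bearing P301L in 100 mM sodium acetate pH 7; fibrils were detected with Thioflavin T.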
# GoLoco inh red: inhibitors of human Gai1-RGS12 GoLoco interaction (red fluorophore). AID 880. Potency, µM (doses to about 61.6 µM), inactives show at the top dose activity, negative = inhibition, most hits filed as inhibitors. Gai1:RGS12 GoLoco peptide FP, rhodamine, 10 min. actives 0.44% (n = 230,000); active means well fitted inhibition curve with a large enough effect, not every such curve was filed as active; inactive means no such curve, though single readings can be large or run the other way; further: nearly all actives have a fitted effect of over 30% in size
# Target sequence (P63096 whole entry, looked up): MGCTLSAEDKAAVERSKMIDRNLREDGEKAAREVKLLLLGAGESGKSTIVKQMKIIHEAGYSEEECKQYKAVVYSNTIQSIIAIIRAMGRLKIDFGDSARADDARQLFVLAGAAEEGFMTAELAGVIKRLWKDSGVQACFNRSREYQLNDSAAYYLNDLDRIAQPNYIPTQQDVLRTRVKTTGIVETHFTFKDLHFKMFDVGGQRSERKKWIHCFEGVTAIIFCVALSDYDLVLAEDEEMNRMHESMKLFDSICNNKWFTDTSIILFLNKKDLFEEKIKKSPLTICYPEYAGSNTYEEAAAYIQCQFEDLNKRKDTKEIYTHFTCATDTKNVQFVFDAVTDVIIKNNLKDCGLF
# * marks the source's active call; other numbers are inactive results; ? = inconclusive; nt = not tested or not shown; [ ] = another dose, or the depositor's remark. Unless noted, the call rests on the fitted dose curve; in most records, active means well fitted curve in the direction sought with a large enough effect; inconclusive means small, poorly fitted or top-dose-only effect, or another doubt; inactive means no such curve, though single readings can be large; an effect the other way counts as inactive or inconclusive. Unless noted, on the % scale 0 is the no-effect control and ±100 the full control effect; potency means the concentration at half of the fitted maximal effect.
SMILES,Tau FP inhib,Tau fluor cs,TRb-SRC2 inh,TexasRed fluor,Tau fibril ThT,GoLoco inh red
CCOC(=O)C1=C(C)N[C@@]2(O)c3ccccc3C(=O)[C@@]12O,?,-11%,2%,2%,3.5µM*,8%
Cc1ccc2occ(/C=N/NC(N)=S)c(=O)c2c1,-8%,-4%,-13%,0.35µM*[quencher],1%,5%
CC(=O)Nc1ccc(N=Nc2ccccc2)cc1,0%,-6%,-4%,-1%,13µM*,0%
CCN1/C(=C2\C(=O)N(c3ccccc3)N=C2C)C=Cc2cc(C)ccc21,4%,-7%,-3%,-3%,?,3.5µM*
CCc1ccccc1NC(=O)Cn1c(=O)c2cccn2c2ccc(F)cc21,-10%,3%,-6%,?,3%,nt
COc1cc(/C=N/NC(=O)c2cccc([N+](=O)[O-])c2)ccc1OCc1ccccc1,?,11µM*[quencher],0%,4%,?,-6%
Fc1cccc(CO/N=C/c2c(-c3ccccc3)nc3ccc(Cl)cn23)c1,1%,-10%,-9%,-2%,-10%,5%
CC1(C)CCC2=C(O1)c1ccccc1C(=O)C2=O,?,-24%,?,-7%,13µM*,-4%
C[N+]1(CCCCC[N+]2(C)CCCC2)CCCC1,-6%,-7%,8%,-10%,-5%,7%
C/C(=N\NC(=O)CCc1c[nH]c2ccccc12)c1ccc([N+](=O)[O-])cc1,15%,?,-1%,-5%,10µM*,2%
Fc1ccc2c(c1)-c1nc(-c3ccccc3)cc(-c3ccccc3)c1CO2,?,-21%,1%,-1%,-3%,nt
CCN1CCN(CC(=O)N2N=C(c3ccc(OC)cc3)CC2c2ccc(OC)cc2)C(=O)C1=O (stereo not drawn),-3%,-14%,-9%,-2%,-13%,-5%
COc1ccccc1OC(C)C(=O)NCC1(N2CCOCC2)CCCCC1 (stereo not drawn),-2%,-11%,-2%,-16%,-8%,nt
COc1ccc(Cl)cc1NC(=S)NCCc1c[nH]c2ccccc12,5%,22µM*[quencher],4%,-1%,?,1%
O=C(/C=C/c1ccccc1)Nc1ncn[nH]1,?,-19%,-8%,-2%,10µM*,7%
Cc1ccc(CNC(=O)CCCn2nc(C)n3c(cc4sccc43)c2=O)cc1,3%,-4%,3%,6%,-4%,nt
COc1ccc2c(c1)C(=NO)c1cc(OC)ccc1-2,0%,?,-9%,-3%,0.71µM*,1%
Oc1ccc(NCc2ccc(OCc3ccccc3)cc2)cc1,-7%,?,0%[11.2 µM],-13%[11.2 µM],?,nt
Cc1c(C(=O)Nc2nc3ccccc3[nH]2)oc2ccc(Br)cc12,5%,-16%,-5%,3%,?,nt
CC(C)N=c1scc(-c2ccco2)n1/N=C/c1ccc(O)c(O)c1,?,14µM*[quencher],0%,-1%,14µM*,-1%
O=C1c2ccsc2SCCN1Cc1ccccc1,-2%,7%,-12%,-3%,1%,3%
O=C(NCc1cccnc1)c1ccc(CN2CCc3ccccc3C2)cc1,12%,3%,-6%,-5%,1%,3%
Cc1ccc2scc(N3CCc4ccccc4C3)c(=O)c2c1,?,?,-3%,0%,7.1µM*,nt
O=C(N/N=C/c1ccc(O)c([N+](=O)[O-])c1)C1CC1(c1ccccc1)c1ccccc1 (stereo not drawn),7%,?,-10%,-4%,14µM*,8%
O=C(Cn1ncc2c([nH]c3ccccc32)c1=O)Nc1cc(F)ccc1F,?,5%,7%,-2%,?,nt
SMILES,Tau FP inhib,Tau fluor cs,TRb-SRC2 inh,TexasRed fluor,Tau fibril ThT,GoLoco inh red
Cc1ccc(NC(=O)CSc2nc(-c3ccccc3Cl)nc3cc(=O)[nH]n23)c(C)c1,-1%,-6%,-1%,2%,-15%,nt
COc1ccc(CNC(=O)COC(=O)c2cc(-c3ccc(Cl)s3)nc3ccccc23)cc1,?,-28%,2%,-7%,-8%,-3%
Cc1cc(N2CCN(C)CC2)nc2ccc(NC(=O)Nc3ccc(Cl)cc3)cc12,-13%,10µM*[quencher],1%,-2%,13µM*,nt
O=C(O)c1ccc(N=c2oc3cc(O)ccc3cc2C(=O)NCc2ccccc2)cc1,0%,-10%,5%,-10%,28µM*,-1%
O=C(O)c1[nH]c2ccccc2c1NS(=O)(=O)Cc1ccccc1,9%,-11%,-3%,-1%,-12%,8%
CCN1C(=O)/C(=C/c2ccc(N3CCCC3)cc2)NC1=S,?,?,0%,1%,11µM*,172%
O=C(/C=C/Nc1ccccc1F)c1cccs1,-10%,-19%,-14%,-2%,?,8.9µM*
C[C@@H]1C[C@@H]2OC(=O)[C@]3(C)[C@H]2[C@@H](OC3(C)O)[C@]2(C)C(=O)C=C[C@H]12 (stereo partly drawn),-10%,17%,3%,-1%,-16%,-4%
CCOC(=O)CN1NC2(CCCCC2)NC1=S,0%,-8%,-3%,-10%,-8%,-4%
Cc1cccc(-n2cc3c(=O)n(C)c(=O)n(C)c3c2)c1,12%,-1%,3%,-6%,-6%,12%
Oc1ccc(/C=N/n2c3ccccc3c3ccccc32)cc1,?,14µM*[quencher],-7%,-1%,35µM*,-3%
COc1cccc(-n2c(=O)c3sc4ccccc4c3n(CC(=O)Nc3cccc(Cl)c3)c2=O)c1,22µM*,?,0%,-1%,12%,nt
COc1ccccc1N1C(=O)CC(Nc2ccc(N3CCOCC3)cc2)C1=O (stereo not drawn),-7%,-20%,-14%,11%,28µM*,-25%
CCOc1ccc(N(C)S(=O)(=O)c2ccc(C)c(C(=O)OCC(=O)c3c[nH]c4ccccc34)c2)cc1,8.9µM*,?,7%,0%,3%,12%
CSc1nc(=S)cc(C)[nH]1,?,-23%,4%,1%,?,5.6µM*
COc1cc(NS(=O)(=O)c2ccc3[nH]c4c(c3c2)CCCCCC4)cc(OC)c1,-5%,8.9µM*[quencher],0%,1%,-7%,nt
O=C(NCCNC(=O)c1cc(OCC(F)(F)F)ccc1OCC(F)(F)F)Nc1ccc(OC(F)(F)F)cc1,3.5µM*,-26%,2%,-1%,10%,8%
Oc1ccc(N=Nc2n[nH]c(-c3ccccc3)n2)cc1,-5%,-27%,-1%,-12%,2.5µM*,3%
Nc1nonc1C(=O)NCCN=Cc1cc(Cc2ccccc2)cc(Br)c1O,?,?,10%,-7%,28µM*,2%
N#C/C(=C\c1cc([N+](=O)[O-])c(N2CCOCC2)cc1N1CCOCC1)c1nc2ccccc2[nH]1,2%,?,-9%,-4%,16µM*,7%
CCn1c(SCC(=O)N/N=C/c2c[nH]c3ccccc23)nnc1-c1ccc(C)cc1,16%,?,7%,-1%,?,10%
